Sampled rows, rich in hits. Any-hit rate of the full collection: about 4.5%.
ALR inh = inhibitors of human ALR sulfhydryl oxidase, primary screen, biochemical, H2O2 detection, HRP-luminol luminescence, single point; inhibition, % (no concentration beside the values); purified ALR, DTT oxidation; 3.8% of 290,000 active; FAD-linked sulfhydryl oxidase ALR (Homo sapiens), P55789;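 active = mean replicate inhibition above about 79%, with every replicate also reaching it, limit read from the data; inconclusive = only one of the two criteria met; inactive = mean below limit and not every replicate reaching it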
Target sequence (P55789 whole entry, looked up): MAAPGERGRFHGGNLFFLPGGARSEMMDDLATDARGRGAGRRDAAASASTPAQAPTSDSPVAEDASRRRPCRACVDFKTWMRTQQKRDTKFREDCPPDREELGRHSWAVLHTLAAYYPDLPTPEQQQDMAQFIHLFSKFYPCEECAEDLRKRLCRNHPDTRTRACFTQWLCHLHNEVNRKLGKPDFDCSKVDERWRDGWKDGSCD
HDAC3 inhib = HDAC3 deacetylase inhibitors, primary screen, biochemical, fluorescence, cell-free homogeneous; AID 2718, 2010; 0.15% of 320,000 active; recombinant HDAC3, fluorogenic peptide/trypsin coupled; inhibition, % at 8.3 µM; in the data active = inhibition above about 26%, passing the limit was not always enough; inconclusive = no clear call, values can overlap the other calls
Efflux pump mplx = inhibitors of Candida efflux pumps in yeast, primary screen, S. cerevisiae, Nile Red, multiplex. S. cerevisiae Candida pump triplex. AID 485275, 2010. 0.44% of 330,000 active. inhibition, % at 10 µM;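 active = plate passing quality check with inhibition over a set limit, or well fluorescence over plate mean plus 4 SD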;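 note: Nile Red retained in pooled yeast measured as flow cytometry median fluorescence; 0% = buffer negative control and 100% = Enniatin B positive control; higher means more Nile Red kept so more efflux inhibition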
Rce1 inh = yeast Rce1p protease inhibitors, primary screen, biochemical, fluorescence, cell-free homogeneous. yeast membranes, quenched prenylated peptide cleavage fluorescence. calls only. 0.27% of 290,000 active;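 active = fall in fluorescence gain of 50% or more versus controls, with final raw signal at or below 3038400; inconclusive = same 50% fall but final raw signal above 3038400; inactive = fall in fluorescence gain under 50%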;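 note: plate controls were neutral control wells for no effect and wells lacking membranes for full effect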
Rtt109 HAT inh = inhibitors of C. albicans Rtt109/Vps75 HAT, primary screen, biochemical, ThioGlo CoA-SH fluorescence, plate reader; Histone acetyltransferase RTT109 (Candida albicans (strain SC5314 / ATCC MYA-2876)), …; purified Rtt109/Vps75, 4 h; inhibition, % at 34.9 µM; 0.16% of 330,000 active; AID 540336, 2011;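 active = inhibition of at least 50% in every replicate; inconclusive = best replicate reaches 50% inhibition but some replicates fall short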
Target sequence (Q5AAJ8 whole entry, looked up): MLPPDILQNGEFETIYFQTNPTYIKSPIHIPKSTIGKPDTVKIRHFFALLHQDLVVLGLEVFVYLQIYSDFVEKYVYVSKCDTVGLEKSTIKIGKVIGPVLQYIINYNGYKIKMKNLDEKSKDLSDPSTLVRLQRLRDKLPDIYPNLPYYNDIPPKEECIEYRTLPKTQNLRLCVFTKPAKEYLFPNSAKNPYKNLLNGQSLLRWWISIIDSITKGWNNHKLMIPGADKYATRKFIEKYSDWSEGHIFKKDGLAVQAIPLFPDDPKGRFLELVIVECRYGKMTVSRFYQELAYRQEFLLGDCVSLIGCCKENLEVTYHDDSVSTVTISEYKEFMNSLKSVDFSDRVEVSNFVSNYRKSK
GRK2 aptamer HTS = compounds blocking aptamer binding on GRK2 – biochemical, human GRK2, bead flow cytometry, HTS, primary screen. FAM-aptamer displacement from GRK2. inhibition of aptamer binding, % at 10 µM. 0.59% of 330,000 active. AID 488847, 2010;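 active = inhibition of aptamer binding above 40%, roughly 3 SD of noise, on plates passing a quality check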;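 note: median bead fluorescence of bound FAM aptamer so fluorescent compounds give negative values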
GRK2 inh confirm = GRK2 aptamer-displacing inhibitors, retest, confirmation, biochemical, cherry pick 1, bead flow cytometry. shares compounds with GRK2 aptamer HTS. bead-bound GRK2, FAM-aptamer displacement. aptamer displacement, % at 10 µM. 4% of 2,000 active;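 active = aptamer displacement above 40%, near three times the noise of non-fluorescent compounds, on plates passing quality checks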;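 note: negative values mostly reflect intrinsic compound fluorescence rather than true enhancement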
Aptamer quench = fluorescent aptamer quenching in GRK2 counter-screen dose response; shares compounds with GRK2 aptamer HTS; Fluorescent RNA aptamer beads, flow cytometry; stronger effect = higher value; fluorescence change (kMESF span), kMESF (no concentration beside the values); 110 tested, under 10 active;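 active = compounds whose bead fluorescence drops by more than 37 kMESF across the dose range, marking them as dye quenchers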
FAM quench CP1 = counter-screen for GRK2 aptamer inhibitors: fluorescent aptamer quenchers | Carboxyfluorescein RNA aptamer on beads, flow cytometry quenching; stronger effect = lower value | AID 504580 | fluorescence response (% of DMSO), % at 10 µM | shares compounds with GRK2 aptamer HTS | 2,000 tested, under 10 active;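 active = compounds that quench the bead-bound fluorescent RNA probe, cutting fluorescence to under half of the solvent control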;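 note: counterscreen run without GRK2 so only probe quenching by compound is measured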
GRK2 confirm 2 = GRK2 aptamer-displacing inhibitors, hit retest, confirmation, biochemical, cherry pick 2, bead flow cytometry; bead-bound GRK2, FAM-aptamer displacement; inhibition of aptamer binding, % at 10 µM; AID 504782, 2011; shares compounds with GRK2 aptamer HTS; 360 tested, under 10 active;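 active = inhibition of aptamer binding above 40%, about triple the noise seen with nonglowing compounds, on plates passing quality control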;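 note: negative values mostly come from compounds that fluoresce themselves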
FAM quench CP2 = aptamer fluorescence quenching in GRK2 counter-screen. fluorescence response vs DMSO, % at 10 µM. carboxyfluorescein RNA aptamer beads, flow cytometry quenching; stronger effect = lower value. 360 tested, under 10 active. shares compounds with GRK2 aptamer HTS;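 active = response vs DMSO under 50%, meaning signal dropped by over half, treated as fluorescence quencher; inconclusive = no clear call, values can overlap the other calls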;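 note: labelled aptamer on streptavidin beads without GRK2 as a quench counter-screen; 100% = bead fluorescence of DMSO wells and lower means quenching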
An asterisk follows results filed as active; i = inactive; u = inconclusive; x = no result given.

SMILES	ALR inh	HDAC3 inhib	Efflux pump mplx	Rce1 inh	Rtt109 HAT inh	GRK2 aptamer HTS	GRK2 inh confirm	FAM quench CP1	others
C=CCn1c[n+](CC(=O)c2ccc(Br)s2)c2ccccc21	4	7	0	i	30	57*	-4	103
COc1ccc(Nc2cccc3ccccc23)cc1	u	-5	0	i	-1	0	x	x
Cc1ccc(C)c(OCCCC(=O)Nc2nccs2)c1	2	1	0	i	-6	0	x	x
O=C(NCc1n[nH]c(=S)n1-c1ccc(F)cc1)c1ccc(S(=O)(=O)N2CCOCC2)cc1	36	u	0	i	x	0	x	x
CCOc1ccccc1NC(=O)CCS(=O)(=O)c1ccc2c(c1)CCN2C(C)=O	-11	5	0	i	-6	6	x	x	GRK2 confirm 2=-8;FAM quench CP2=101
CCOC(=O)c1c(-c2ccc(F)cc2)csc1NC(=O)C1CC=CCC1C(=O)O (centres undefined)	u	4	0	i	2	95*	5	98
CCOc1cc(N2CCOCC2)c(OCC)cc1NC(=O)c1ccc(OC)c(S(=O)(=O)N2CCOCC2)c1	-46	4	0	x	4	1	-1	105
Cn1c(=O)[nH]c(=O)c2c1nc(SCC(=O)O)n2CCOc1ccccc1	-18	u	0	i	-10	0	1	96
N[C@@H](Cc1ccccc1)c1nnc2sc(SCc3ccccc3)nn12	x	1	0	i	13	55*	-13	127
CCOc1ccccc1NC(=O)CCS(=O)(=O)c1cccc2nonc12	-7	-12	0	x	-20	2	x	x	GRK2 confirm 2=i;FAM quench CP2=107
Cc1ccc(-c2onc3ccc(C=O)cc23)cc1	u	-2	0	i	-34	45*	0	99
O=C(CN(Cc1ccccc1)S(=O)(=O)c1ccc(S(=O)(=O)N2CCOCC2)cc1)Nc1ccccc1	1	0	0	i	-4	52*	0	101
CC(C)(C)OC(=O)C[C@H]1C/C=C\C[C@H](CC(=O)N[C@H](CO)Cc2ccccc2)C(=O)N2CCC[C@@H]2COC1=O	-1	-5	0	x	3	7	x	x
COc1ccc(C(=O)NCc2nnc(SCC(=O)c3ccccc3)o2)cc1	42	-3	0	i	-5	0	x	x
CN1C(=O)C(C)(C)c2cc(S(=O)(=O)N3CCCC(C(=O)NCc4ccccc4Cl)C3)ccc21 (centres undefined)	-10	u	0	i	-1	0	2	101
CC(C)C(NC(=O)c1ccccc1)C(=O)N1CCN(C/C=C/c2ccccc2)CC1 (centres undefined)	x	1	0	x	2	0	x	x
CCN(C(=O)CN1c2ccccc2CC1C)c1c(N)n(Cc2ccccc2)c(=O)[nH]c1=O (centres undefined)	68	0	0	i	-13	1	4	95
NNC(=O)c1ccccc1-n1cccc1	4	-8	0	i	x	5	x	x	GRK2 confirm 2=10;FAM quench CP2=99
N#CC1=C(S)N(c2ccccc2)C(c2ccco2)NC1=O (centres undefined)	-3	7	0	i	-4	74*	1	101
COc1ccc(NC(=O)CSCC(=O)N(C)CC(=O)Nc2cccc3ccccc23)cc1	-2	0	0	i	5	0	x	x
O=C1N=C(N2CCOCC2)S/C1=C/c1cc2c(cc1[N+](=O)[O-])OCO2	-17	2	0	i	-1	0	x	x
COC(=O)Cn1c2c(c3cc(C)ccc31)CCCC2	-9	-3	0	i	4	4	x	x
Cc1cccc(NC(=O)CCCCCN2C(=O)[C@@H]3Cc4ccccc4CN3C2=O)c1	-6	0	0	i	-5	0	-1	98
O=C(c1ccc(Cl)cc1[N+](=O)[O-])N1CCN(c2ccccn2)CC1	-22	5	0	i	x	82*	-5	102
Cc1ccc(OCCNC(=O)CCc2ccccc2)cc1C	-3	4	0	i	-23	79*	2	98
SMILES	ALR inh	HDAC3 inhib	Efflux pump mplx	Rce1 inh	Rtt109 HAT inh	GRK2 aptamer HTS	GRK2 inh confirm	FAM quench CP1	others
COc1ccc(NC(=O)C2CCN(C(=O)c3cccs3)CC2)cc1	-7	-2	0	i	5	0	x	x
Oc1c(Br)cc(/C=N/n2c(-c3ccccc3)n[nH]c2=S)c(O)c1Br	u	-12	0	i	13	3	x	x
O=C(C[n+]1ccc(Cc2ccccc2)cc1)Nc1ccccc1	-10	-1	0	i	-1	2	x	x
CCC(=O)N1CCc2cc(S(=O)(=O)CCC(=O)NCc3cccs3)ccc21	-11	-2	0	i	-1	0	x	x	GRK2 confirm 2=12;FAM quench CP2=99
COc1ccc(NC(=O)CCCCCN2C(=O)[C@@H]3Cc4ccccc4CN3C2=O)cc1Cl	-3	2	0	i	-2	0	0	99
O=C(O)c1c2c(nc3ccccc13)/C(=C/c1ccc(O)cc1)CC2	x	-3	0	i	x	67*	50*	98	Aptamer quench=8.9
COc1cc2sc3cc(NCC[C@@H]4CCCN4C)ccc3c(=O)c2cc1OC	52	4	0	x	-255	77*	x	x	GRK2 confirm 2=-23;FAM quench CP2=97
N#CCC(=O)N/N=C/c1ccc(OCC(=O)Nc2ccc(F)cc2)cc1	-10	8	0	i	3	0	x	x
COCCCNC(=O)CS(=O)(=O)Cc1nc(-c2cccc(OC)c2)oc1C	u	1	0	i	-12	0	x	x
Cc1ccccc1N(C(=O)CNC(=O)c1ccco1)C(C(=O)NC1CCCC1)c1ccncc1 (centres undefined)	8	1	0	i	2	2	x	x
